Laboratory results taken from PubChem BioAssay (Tox21).
Calls of active or inactive are those of the source. Calls follow the shape of the dose curve; as a rule, active = well fitted curve in the direction sought with a large enough effect in the repeat runs; inconclusive = weak or mixed curves; inactive = flat fitted curve, though single readings scatter.

Assay: qHTS assay to test for compound auto fluorescence at 535 nm (green) in HEK293 cell free culture (AID 720682)
Settings: cell-free medium, green autofluorescence 485/535 nm, stronger effect = higher value; series mostly up to 91.3 µM
From the text: U.S. Tox21 Program National Center for Advancing Translational Sciences [NCATS] NIH Chemical Genomics Center [NCGC] U.S. Environmental Protection Agency [EPA] National Institutes of Environmental Health Sciences [NIEHS] National Toxicology Program [NTP] U.S. Food and Drug Administration [FDA] Tox21 Assay Overview: Compound auto fluorescence often interferes with screening of the compound library against various biological targets and signaling pathways. Some of these compounds may have fluorophoric properties. Such properties may interfere with the assay outputs resulting in false positives and/or negatives. To decrease such complications and ensure the compound activities are relevant in terms of biological response, the Tox21 10K compound library was screened for auto fluorescence. From the fluorophores used as reporter signals in our screening assays, the auto fluorescence equivalencies of compounds against three fluorophores have been evaluated: Triamterene, Fluorescein and Rose Bengal sodium for blue, green and red fluorescence, respectively. The fluorescence intensities were measured using Excitation/Emission wavelengths at 405/460nm, 485/535nm and 540/590nm for blue, green and red labels, respectively. This assay includes the green fluorescence data.
Tox21 Assay Protocol Summary: 5 uL of culture medium (DMEM containing 10% FBS) per well was dispensed into black wall/clear bottom 1536-well plates using a Multidrop Combi Dispenser (ThermoFisher Scientific, Waltham, MA). After 23 nL compound or DMSO vehicle was transferred into assay plate by a pintool work station (Kalypsys, San Diego, CA), fluorescence intensities in the assay plates were measured by an Envision (PerkinElmer, Shelton, CT) plate reader using three labels for measuring blue, green and red fluorescence at […] 460, 535 and 590nm respectively.
% is scaled to controls: 0 for no effect and ±100 for the full control effect.

Row | Structure (SMILES) | outcome | activity change
1 | O=C1CCCCCCCCCCCC(=O)OCCO1 | inactive | 
2 | Cc1cccc(Nc2ccccc2)c1 | inactive | 
3 | CCCn1cnc2c1c(=O)n(CCCCC(C)=O)c(=O)n2C | inactive | 
4 | CC1=CCCC(C)(C)C12CCC(C)O2 (stereo not given) | inactive | 
5 | CN(C)C(=O)NC1(c2ccccc2)CCN(CC[C@@]2(c3ccc(F)c(F)c3)CN(C(=O)c3ccccc3)CCO2)CC1 | inactive | 
6 | C[C@H](CCC(=O)O)[C@H]1CC[C@H]2[C@@H]3CC[C@@H]4C[C@H](O)CC[C@]4(C)[C@H]3C[C@H](O)[C@]12C | inactive | 
7 | C#Cc1cccc(Nc2ncnc3cc(OCCOC)c(OCCOC)cc23)c1 | inactive | 
8 | CCN(CC)CCOC(=O)C(Cc1cccc2ccccc12)CC1CCCO1 (stereo not given) |  | -0.0273% [at 18.6 µM] (inactive)
9 | CC(=O)c1ccc2c(c1)N(CCCN(C)C)c1ccccc1S2 |  | -0.283% [at 18.6 µM] (inactive)
10 | C=C1C(=C/C=C2\CCC[C@]3(C)[C@@H]([C@H](C)/C=C/[C@@H](O)C4CC4)CC[C@@H]23)C[C@@H](O)C[C@@H]1O | inactive | 
11 | CCOc1ccc(N)c([N+](=O)[O-])c1 | inactive | 
12 | C/C(=C(\CCOP(=O)(O)O)SC(=O)c1ccccc1)N(C=O)Cc1cnc(C)nc1N |  | 0.0312% [at 18.6 µM] (inactive)
13 | CCC(=O)O[C@]1(C(=O)CCl)[C@@H](C)C[C@H]2[C@@H]3CCC4=CC(=O)C=C[C@]4(C)[C@@]3(F)[C@@H](O)C[C@@]21C | inactive | 
14 | COc1ccc(C(=O)Nc2nc3ccccc3c(NCc3ccccc3)c2C#N)cc1 | inactive | 
15 | CC(=O)[O][Al][O]C(C)=O | inactive | 
16 | O=[N+]([O-])c1ccc2[nH]ncc2c1 | inactive | 
17 | Cc1ccccc1S(=O)(=O)O | inactive | 
18 | CC(C)C[C@H]1C(=O)N2CCC[C@H]2[C@]2(O)O[C@](NC(=O)[C@@H]3C=C4c5cccc6[nH]c(Br)c(c56)C[C@H]4N(C)C3)(C(C)C)C(=O)N12 | inactive | 
19 | O=S(c1cc(Cl)cc(Cl)c1O)c1cc(Cl)cc(Cl)c1O | inactive | 
20 | c1ccc(-c2ccccn2)nc1 | inactive | 

Row | Structure (SMILES) | outcome | activity change
21 | CC1(c2ccccc2)OC(C(=O)O)=CC1=O (stereo not given) | inactive | 
22 | OC(C#CCN1CCCC1)(c1ccccc1)c1ccccc1 | inactive | 
23 | N=c1ccn2c(n1)O[C@H]1[C@H](O)[C@@H](CO)O[C@H]12 | inactive | 
24 | CCOCC(O)COc1ccc(NC(=O)CC[S+](C)C)cc1 (stereo not given) | inactive | 
25 | CC(C)Nc1ccc(NC(C)C)c2c1C(=O)c1ccccc1C2=O | inactive | 
26 | CCCCc1nc2cccnc2n1Cc1ccc(-c2ccccc2-c2nnn[nH]2)cc1 | inactive | 
27 | CC(C)OC(=O)C(C)N(C(=O)c1ccccc1)c1ccc(F)c(Cl)c1 (stereo not given) | inactive | 
28 | Nc1cc(C(=O)O)c(O)c(S(=O)(=O)O)c1 | inactive | 
29 | O=C(O)C1(C(=O)Nc2ccc(Cl)cc2Cl)CC1 | inactive | 
30 | CC(C)(O)c1ccc(CNC(=O)c2cccnc2Oc2ccc(F)cc2)cc1 | inactive | 
31 | CC(C)CC(=O)C1C(=O)c2ccccc2C1=O | inactive | 
32 | CC1=CC=C(C(C)C)CC1 | inactive | 
33 | Cc1oc(-c2ccccc2)nc1CCOc1cccc2c1ccn2CCC(=O)O | inactive | 
34 | C=CC(=O)OCCOc1ccccc1 | inactive | 
35 | CC(CSC(=O)c1ccccc1)C(=O)N1C[C@@H](Sc2ccccc2)C[C@H]1C(=O)O (stereo not given in full) | inactive | 
36 | COc1cc(Cl)ccc1Oc1ccc(Cl)cc1Cl | inactive | 
37 | COC(=O)C1=C(C)NC(COC(N)=O)=C(C(=O)OC(C)C)C1c1cccc(Cl)c1Cl (stereo not given) | inactive | 
38 | OCc1cc(C(O)CNCCCCCCOCCCCc2ccccc2)ccc1O (stereo not given) | inactive | 
39 | CCC(C)O (stereo not given) | inactive | 
40 | COc1cc2c(cc1OC)C(C(C(=O)N(CCc1ccc(OC)c(OC)c1OC)CCc1ccc(OC)c(OC)c1OC)c1ccccc1)=NCC2 (stereo not given) | inactive | 
